The results in this text go back to PubChem BioAssay (Tox21).

Assay [1] is described as follows: qHTS assay to identify small molecule agonists of the peroxisome proliferator-activated receptor delta (PPARd) signaling pathway - cell viability counter screen (AID 743211). Also: nearly all actives have a fitted effect of over 55% in size. Also: potency is read from the fitted curve at half-maximal effect. Summed up:
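In the same wells used for beta-lactamase reporter measurement, cytotoxicity is scored by CellTiter-Glo. HEK293H PPARd-bla cells receive compound for 17 h at 37C following a 5 h settling period.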
On the technique in general: In qHTS, concentration-response curves come from the screen itself.

The target of assay [2] is Peroxisome proliferator-activated receptor delta (Homo sapiens) (UniProt Q03181). In words: qHTS assay to identify small molecule agonists of the peroxisome proliferator-activated receptor delta (PPARd) signaling pathway (AID 743212; calls by dose curve). A digest of the protocol: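 Read-out: beta-lactamase FRET fluorescence after 2 h room-temperature incubation with LiveBLAzer B/G substrate. Cells were HEK293H carrying a UAS-bla reporter for PPARd, treated at 37 C with DMSO-dissolved compounds.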
Peroxisome proliferator-activated receptor delta (Homo sapiens), sequence (Q03181 whole entry, looked up): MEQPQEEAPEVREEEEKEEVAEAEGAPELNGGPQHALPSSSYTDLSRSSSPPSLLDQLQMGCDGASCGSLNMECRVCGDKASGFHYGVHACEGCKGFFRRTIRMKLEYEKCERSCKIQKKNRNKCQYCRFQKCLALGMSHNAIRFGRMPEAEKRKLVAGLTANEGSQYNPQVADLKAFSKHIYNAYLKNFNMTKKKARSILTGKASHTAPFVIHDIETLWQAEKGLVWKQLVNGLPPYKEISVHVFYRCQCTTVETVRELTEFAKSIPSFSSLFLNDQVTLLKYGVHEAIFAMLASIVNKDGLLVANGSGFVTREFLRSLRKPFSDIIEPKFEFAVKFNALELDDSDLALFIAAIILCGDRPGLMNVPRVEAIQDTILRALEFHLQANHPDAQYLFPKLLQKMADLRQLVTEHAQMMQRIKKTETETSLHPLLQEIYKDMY

Assay [3] can be described thus: qHTS assay to identify small molecule antagonists of the peroxisome proliferator-activated receptor delta (PPARd) signaling pathway - cell viability counter screen (AID 743213). Also: nearly all actives have a fitted effect of over 50% in size. Also: potency is read from the fitted curve at half-maximal effect. A digest of the protocol:
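PPARd-bla HEK293H cells were treated with compounds plus agonist L165041 (300 nM final) for 17 h at 37 C. Viability was then read in the same wells by CellTiter-Glo luminescence after 30 min at room temperature.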

The target of assay [4] is Peroxisome proliferator-activated receptor delta (Homo sapiens) (UniProt Q03181). As to the kind of experiment: qHTS assay to identify small molecule antagonists of the peroxisome proliferator-activated receptor delta (PPARd) signaling pathway (AID 743215; active = well fitted inhibition curve with a large enough effect in the signal ratio in the repeat runs, not every such curve was filed as active; the % refers to the signal ratio;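 also: cells stimulated with agonist L165041 at 300 nM final during compound exposure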; also: potency is read from the fitted curve at half-maximal effect). Summed up:
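Cells: HEK293H with a UAS-driven beta-lactamase reporter responsive to PPARd. Compounds were co-added with L165041 (300 nM, final) and incubated 17 h at 37 C before a 2 h room-temperature FRET substrate step and fluorescence reading.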

The target in assay [5] is Bile acid receptor (Homo sapiens) (UniProt Q96RI1). As to the kind of experiment: qHTS assay to identify small molecule antagonists of the farnesoid-X-receptor (FXR) signaling pathway (AID 743217; active = well fitted inhibition curve with a large enough effect in the signal ratio in the repeat runs, not every such curve was filed as active; the % refers to the signal ratio). A digest of the protocol: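 Cells carrying a UAS-driven beta-lactamase reporter (GeneBLAzer FXR-UAS-bla HEK 293T) were plated and rested 5 h at 37 °C. Compounds in DMSO were added alongside chenodeoxycholic acid agonist at 50 uM final and left 16 h at 37 °C before FRET substrate readout.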
Bile acid receptor (Homo sapiens), sequence (Q96RI1 whole entry, looked up): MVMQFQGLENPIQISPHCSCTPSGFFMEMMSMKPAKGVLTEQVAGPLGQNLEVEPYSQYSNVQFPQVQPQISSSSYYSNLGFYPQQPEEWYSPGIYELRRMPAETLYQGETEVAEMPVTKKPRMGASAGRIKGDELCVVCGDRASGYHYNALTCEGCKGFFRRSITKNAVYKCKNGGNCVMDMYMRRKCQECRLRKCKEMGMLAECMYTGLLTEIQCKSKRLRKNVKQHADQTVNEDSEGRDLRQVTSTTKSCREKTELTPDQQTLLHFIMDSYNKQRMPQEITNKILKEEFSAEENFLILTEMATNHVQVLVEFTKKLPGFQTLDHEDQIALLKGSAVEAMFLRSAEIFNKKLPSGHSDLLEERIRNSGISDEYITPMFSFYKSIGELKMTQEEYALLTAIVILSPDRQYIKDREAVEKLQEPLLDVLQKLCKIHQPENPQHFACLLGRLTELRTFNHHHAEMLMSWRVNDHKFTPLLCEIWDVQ

A short description of assay [6]: qHTS assay to identify small molecule agonists of the farnesoid-X-receptor (FXR) signaling pathway - cell viability counter screen (AID 743218). Also: nearly all actives have a fitted effect of over 45% in size. A digest of the protocol:
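Cells were seeded, left 5 h at 37 C and 5% CO2, then dosed with compound in DMSO for 16 h. After the beta-lactamase FRET read, CellTiter-Glo was added and luminescence measured 30 min later.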

Assay [7] has as its target Bile acid receptor (Homo sapiens) (UniProt Q96RI1). As to the kind of experiment: qHTS assay to identify small molecule agonists of the farnesoid-X-receptor (FXR) signaling pathway (AID 743220; active = well fitted activation curve with a large enough effect in the signal ratio in the repeat runs, not every such curve was filed as active; the % refers to the signal ratio). Summed up:
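FXR-UAS-bla HEK 293T cells carrying a UAS-driven beta-lactamase reporter were plated for 5 h at 37C/5% CO2, then exposed to DMSO-dissolved Tox21 10K compounds for 16 h at 37C. A LiveBLAzer B/G FRET substrate was loaded for 2 h at room temperature before fluorescence reading.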

Assay [8] can be described thus: qHTS assay to identify small molecule antagonists of the farnesoid-X-receptor (FXR) signaling pathway - cell viability counter screen (AID 743221; active = well fitted cell-killing curve with a large enough effect in the repeat runs, not every such curve was filed as active; also: nearly all actives have a fitted effect of over 50% in size; also: potency is read from the fitted curve at half-maximal effect). A digest of the protocol:
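Here viability was scored by luminescence after CellTiter-Glo addition to wells already read for beta-lactamase. Prior treatment: compound plus CDCA (50 uM final), 16 h, 37 C, HEK 293T FXR-bla cells.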

In assay [9] the target is Vitamin D3 receptor (Homo sapiens) (UniProt P11473). In words: qHTS assay to identify small molecule agonists of the vitamin D receptor (VDR) signaling pathway (AID 743222; calls by dose curve). Summed up: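 Cells carrying a VDR-driven beta-lactamase reporter are seeded at 2,000 per well and rested 4 h. Compounds in DMSO are added for 16 h at 37C, and FRET substrate fluorescence is measured after 2 h at room temperature.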
Vitamin D3 receptor (Homo sapiens), sequence (P11473 whole entry, looked up): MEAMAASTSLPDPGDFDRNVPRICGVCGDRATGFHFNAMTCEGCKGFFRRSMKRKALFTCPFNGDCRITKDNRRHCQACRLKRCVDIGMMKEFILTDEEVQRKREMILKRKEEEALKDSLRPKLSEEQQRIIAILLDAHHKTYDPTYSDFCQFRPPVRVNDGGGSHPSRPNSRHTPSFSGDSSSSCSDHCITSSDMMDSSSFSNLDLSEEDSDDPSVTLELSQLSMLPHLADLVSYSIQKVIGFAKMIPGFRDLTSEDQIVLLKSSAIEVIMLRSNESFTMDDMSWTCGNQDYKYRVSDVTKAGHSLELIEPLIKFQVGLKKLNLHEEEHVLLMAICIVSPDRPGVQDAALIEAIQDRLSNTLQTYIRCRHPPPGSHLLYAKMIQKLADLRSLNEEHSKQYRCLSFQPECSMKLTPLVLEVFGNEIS

The target is the same in assay [10]. As to the kind of experiment: qHTS assay to identify small molecule antagonists of the vitamin D receptor (VDR) signaling pathway (AID 743223; active = well fitted inhibition curve with a large enough effect in the signal ratio in the repeat runs, not every such curve was filed as active; the % refers to the signal ratio; also: potency is read from the fitted curve at half-maximal effect). Summed up: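 Inhibition of agonist-driven VDR signalling is scored in VDR-bla cells: 3 nM final 1alpha,25-dihydroxyvitamin D3 plus compound, 16 h at 37C, then beta-lactamase detection by FRET substrate fluorescence after 2 h.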

A short description of assay [11]: qHTS assay to identify small molecule agonists of the vitamin D receptor (VDR) signaling pathway - cell viability counter screen (AID 743224). Also: nearly all actives have a fitted effect of over 50% in size. Also: potency is read from the fitted curve at half-maximal effect. A digest of the protocol: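 Cells: VDR-bla, 2,000/well, settled 4 h. Treatment: compounds in DMSO, 16 h, 37C/5% CO2. Readout: CellTiter-Glo luminescence after 30 min RT.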
A short description of assay [12]: qHTS assay to identify small molecule antagonists of the vitamin D receptor (VDR) signaling pathway - cell viability counter screen (AID 743225). Also: nearly all actives have a fitted effect of over 50% in size. Also: potency is read from the fitted curve at half-maximal effect. A digest of the protocol: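 Compounds were pinned onto VDR-bla HEK 293T cells together with 1-alpha,25-dihydroxyvitamin D3 at 3 nM final. After 16 h at 37C and 5% CO2 plus the reporter readout, cell viability was measured by CellTiter-Glo luminescence (30 min, room temperature).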

A short description of assay [13]: qHTS assay to identify small molecule agonists of the NFkB signaling pathway - cell viability counter screen (AID 1159515; calls by dose curve; also: nearly all actives have a fitted effect of over 55% in size; also: potency is read from the fitted curve at half-maximal effect). A digest of the protocol: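 Cells are seeded (2,000 NFkB-bla ME-180 per well), rested overnight, and dosed with DMSO-dissolved compounds for 5 hr at 37 C. Viability is then read by CellTiter-Glo luminescence after 30 min at room temperature.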

A short description of assay [14]: qHTS assay to identify small molecule agonists of the endoplasmic reticulum stress response signaling pathway (AID 1159516; active = well fitted activation curve with a large enough effect in the signal ratio in the repeat runs, not every such curve was filed as active; the % refers to the signal ratio). Summed up: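 Cells are seeded at 1,500 per well and incubated overnight. Compounds in DMSO are added for 5 hr at 37 C, then beta-lactamase FRET substrate for 2 hr at room temperature, and fluorescence at 460 and 530 nm is measured.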
Assay [15] in a line: qHTS assay to identify small molecule agonists of the endoplasmic reticulum stress response signaling pathway - cell viability counter screen (AID 1159517; calls by dose curve; also: nearly all actives have a fitted effect of over 50% in size; also: potency is read from the fitted curve at half-maximal effect). Summed up: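 Steps: seed 1,500 ESRE-bla HeLa cells per well; incubate overnight at 37 C, 5% CO2; add compounds in DMSO for 5 hr; run FRET substrate 2 hr RT; add CellTiter-Glo, wait 30 min, read luminescence.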
The nature of assay [16]: qHTS assay to identify small molecule antagonists of the retinoid-related orphan receptor gamma (ROR-gamma) signaling pathway - cell viability counter screen (AID 1159520). Also: nearly all actives have a fitted effect of over 50% in size. Also: potency is read from the fitted curve at half-maximal effect. Summed up:
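Tet-on ROR gamma CHO cells were given compounds for 2 hr, then doxycycline hyclate at 1 uM final, and incubated 16 hr at 37 C. Viability was measured as ATP content by CellTiter-Glo luminescence.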

Assay [17] concerns the target Nuclear receptor ROR-gamma (Homo sapiens) (UniProt P51449). In words: qHTS assay to identify small molecule antagonists of the retinoid-related orphan receptor gamma (ROR-gamma) signaling pathway (AID 1159521; also: nearly all actives have a fitted effect of over 50% in size; also: potency is read from the fitted curve at half-maximal effect). A digest of the protocol: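 Test compounds were applied to Tet-on RORγ CHO cells 2 h ahead of doxycycline hyclate (1 uM final). Luciferase reporter activity was quantified by luminescence after 16 h at 37 C and 5% CO2.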

A short description of assay [18]: qHTS assay to identify small molecule agonists of the AP-1 signaling pathway - cell viability counter screen (AID 1159525; calls by dose curve; also: nearly all actives have a fitted effect of over 55% in size; also: potency is read from the fitted curve at half-maximal effect). Summed up:
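Same-well cytotoxicity counter screen of the Tox21 10K library in ME-180 cells. The readout is ATP-dependent luminescence after 5 h compound treatment. Data are normalised to DMSO and tetra n-octyl ammonium bromide controls.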

Assay [19] is described as follows: qHTS assay to identify small molecule agonists of the AP-1 signaling pathway (AID 1159526; calls by dose curve).
For assay [20], the target named is Retinoic acid receptor RXR-alpha (Homo sapiens) (UniProt P19793). As to the kind of experiment: qHTS assay to identify small molecule agonists of the RXR signaling pathway (AID 1159527; calls by dose curve; also: nearly all actives have a fitted effect of over 35% in size). Summed up: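 Using 9-cis retinoic acid as the reference agonist, chemicals were tested in HEK 293T cells […] for 16 hr; substrate loading lasted 2 hr at room temperature.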
Retinoic acid receptor RXR-alpha (Homo sapiens), sequence (P19793 whole entry, looked up): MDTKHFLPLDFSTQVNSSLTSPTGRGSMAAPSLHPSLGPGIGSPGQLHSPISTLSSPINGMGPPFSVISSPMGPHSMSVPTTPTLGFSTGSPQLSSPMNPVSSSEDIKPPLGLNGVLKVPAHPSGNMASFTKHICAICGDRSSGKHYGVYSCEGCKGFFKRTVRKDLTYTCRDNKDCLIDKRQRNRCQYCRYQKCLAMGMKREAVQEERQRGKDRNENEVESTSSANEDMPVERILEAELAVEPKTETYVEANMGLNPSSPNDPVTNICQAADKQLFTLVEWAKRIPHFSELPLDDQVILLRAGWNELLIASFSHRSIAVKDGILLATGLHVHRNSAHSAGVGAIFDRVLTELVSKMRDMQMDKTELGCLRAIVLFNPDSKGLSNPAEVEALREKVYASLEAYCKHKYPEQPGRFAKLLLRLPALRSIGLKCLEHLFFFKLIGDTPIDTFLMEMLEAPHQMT

The structures appear in SMILES notation. “And” between values parts separate entries of the source, which are not always exact repeats. Identical values can stand only once. Results filed as inconclusive are left out. A structure can be active in one record and inactive in another. The source made the active and inactive calls. Unless noted, calls follow the shape of the dose curve; as a rule, active = well fitted curve in the direction sought with a large enough effect in the repeat runs; inconclusive = weak or mixed curves; inactive = no such curve, though single readings can be large; an effect the other way counts as inactive or inconclusive.

Regarding `O=C1CCCO1`, the Potency result in [1], in [2], in assay [3], in assay [4], in [5] and in [6] was “inactive” throughout. The Potency result in assay [7], in [8], in assay [10], in assay [11], in assay [12] and in assay [13] was “inactive” each time. Further, the Potency result in assay [14], in assay [15], in assay [16], in [17] and in assay [18] was “inactive” each time. The molecule was classed as inactive in [9] and in assay [19].

For `Cc1cccc(N=Nc2ccc(N(C)C)cc2)c1`, the Potency entry in assay [1], in assay [2], in [3], in assay [4], in assay [6] and in assay [8] was “inactive” each time. In addition, the Potency entry in assay [10], in [11], in assay [12], in assay [13], in [15] and in assay [16] was “inactive” each time. Also, the Potency result in [17], in [18] and in [20] was “inactive” in each case. Moreover, the molecule was classed as inactive in assay [9] and in assay [19].

For `Oc1ccc(Cl)cc1Cc1ccccc1`, the Potency in assay [1] was 54.9 µM (active); in assay [3] it was 44.2 µM (active) and inactive; in [13], 54.9 µM (active) and 49.6 µM (active); in [15] it was 49 µM (active) and inactive; in assay [16], 61.1 µM (active) and inactive; in assay [18], 54.9 µM (active) and 44.2 µM (active). The Potency entry in [2], in [4], in [8], in assay [11] and in assay [14] was “inactive” throughout.

In the case of `O=C(O)c1nn(Cc2ccc(Cl)cc2Cl)c2ccccc12`, the Potency entry in assay [1], in assay [3], in [4], in assay [8], in assay [11] and in assay [12] was “inactive” throughout. Also, the Potency entry in assay [13], in assay [14], in assay [15], in assay [16], in assay [17] and in [18] was “inactive” throughout. Besides, the outcome in assay [9] and in [19] was inactive.

Take `CCN(CC)C(=O)C(C)Oc1cccc2ccccc12` (stereo not drawn): the Potency result in assay [1], in assay [2], in assay [3], in assay [4], in [5] and in assay [7] was “inactive” in each case. The Potency result in [8], in assay [11], in [12], in assay [13], in [14] and in [15] was “inactive” throughout. Also, the Potency entry in [16], in [17] and in assay [18] was “inactive” throughout. Further, the call in [19] was inactive.

Regarding `Cl`, the Potency result in assay [1], in [3], in assay [8], in assay [11], in assay [12] and in assay [13] was “inactive” in each case. Also, the Potency entry in assay [14], in [15], in assay [16], in [18] and in [20] was “inactive” in each case. The call in assay [19] was inactive.

Consider `Cc1ccc(N=CN(C)C=Nc2ccc(C)cc2C)c(C)c1`, for which the Potency in assay [1] is 49.2 µM (active) and 48.9 µM (active) and inactive; in assay [3], 24.5 µM (active); in assay [11], 39.1 µM (active) and 38.9 µM (active); in assay [13], 54.9 µM (active) and inactive; in assay [17], 48.8 µM (active) and 54.4 µM (active) and inactive; in assay [18], 54.9 µM (active) and inactive. The Potency entry in assay [8], in assay [12], in assay [14], in [15], in assay [16] and in assay [20] was “inactive” each time. The result in assay [9] and in assay [19] was inactive.

Turning to `N#Cc1c(Cl)c(Cl)c(Cl)c(C#N)c1Cl`, the Potency in [1] was 6.79 µM (active) and 6.92 µM (active); in assay [3], 15.2 µM (active) and 5.49 µM (active); in [8], 24.1 µM (active) and 21.9 µM (active); in assay [11] it was 1.91 µM (active) and 1.95 µM (active); in assay [12] it was 6.79 µM (active) and 8.71 µM (active); in assay [15] it was 5.39 µM (active) and 5.49 µM (active). Besides, the Potency was 1.51 µM (active) and 864 nM (active) in assay [16]; 1.9 µM (active) and 1.22 µM (active) in assay [17]; 7.76 µM (active) in assay [18]. Also, the molecule was called inactive in assay [9]. Moreover, the Potency entry in assay [13] was “inactive”.

On to `C=CC(=O)OCC(CC)(COC(=O)C=C)COC(=O)C=C`, for which the Potency was 11 µM (active) in assay [1]; 13.8 µM (active) in [3]; 12.6 µM (active) in assay [4]; “inactive and 43.6 µM (active)” in [8]; 6.92 µM (active) in [10]; 20 µM (active) and 11 µM (active) in [11]. Besides, the Potency is 20 µM (active) and 17.4 µM (active) in [12]; “inactive and 24.5 µM (active)” in [15]; 3.15 µM (active) and 6.86 µM (active) in [17]. The Potency entry in [5], in assay [13], in assay [14] and in [18] was “inactive” in each case. Further, the molecule was classed as inactive in assay [9].
